# Reference: PubChem BioAssay AID1259416 (Broad Institute, 2018)
# Several values for one entry are separate records, joined by “and”; a condition that tells them apart may be missing. Identical values can stand only once. Out of some 69,000 compounds screened, about 2,600 (3.8%) were called active. Only a selection was taken, and actives are over-represented in it overall. A number with no mark means an inactive call. Rule as the data show it: active = activity change below about -70% (passing the limit was not always enough); inconclusive = no clear call, values can overlap the other calls.
# Assay: T. gondii growth inhibition with IFN-gamma, primary screen, cell-based (AID 1259416);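 also: host cells are HeLa cells infected with Toxoplasma gondii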
# Conditions: Toxoplasma gondii growth in IFN-gamma-treated host cells; hits give low values; concentration not given here
row,SMILES,"activity change, negative = inhibition"
1,O=C(c1nc2sccn2c1CN1CCC(c2ccccc2Cl)C1)N1CCCCC1 (centres undefined),1.45%
2,CCCCCC(O)c1cccc(OCc2ccc3ccccc3n2)c1 (centres undefined),74.5% and 28.6%
3,Cc1nn(CC(=O)N(C)Cc2ccccc2)c(=O)c2nc(-c3ccccc3)sc12,-55.4%
4,CC1CCCCC12NC(=O)N(CC(=O)N1CCN(Cc3ccccn3)CC1)C2=O (centres undefined),13.9%
5,C[C@H](CO)N1C[C@H](C)[C@@H](CN(C)S(=O)(=O)c2ccc([N+](=O)[O-])cc2)OCc2ccccc2-c2c(n(C)c3ccccc23)C1=O,-73.3% (active)
6,CC(C)NC(=O)N1CC2(C1)[C@H](c1ccccc1)[C@H](CO)N2C(=O)C1CCOCC1,-2.06%
7,Cc1cc(C)cc(NC(=O)CN2C(=O)CCc3cc(S(=O)(=O)N4CCOCC4)ccc32)c1,24.4%
8,Cc1nc(-c2ccc(F)cc2)sc1-c1ccc(SCc2ccc(Br)cc2)nn1,-0.254%
9,COc1ccc(C)cc1NC(=O)C(=O)NCCc1sc(-c2ccc(F)cc2)nc1C,0.139%
10,O=S(=O)(c1ccccc1)N1CC2CN(Cc3ccc(O)cc3)CC2C1 (centres undefined),-5.71%
11,CC(=O)N1CC(=O)N(c2cnn(C)c2)CC12CCN(C(=O)c1cnc(C)cn1)C2 (centres undefined),8.89%
12,CCc1[nH]c2c(CNS(=O)(=O)N(C)C)cc(C)cc2c1C,-4.66%
13,C=Cc1cccc(CN2CCC3(CCCN(C(=O)CCOC)C3)C2)c1 (centres undefined),-2.67%
14,COc1cc(OC)c(Nc2nc(-c3nnc(-c4ccccc4)o3)nc3ccccc23)cc1Cl,268%
15,CN(C)C(=O)c1cccc(-c2ccccc2[C@@H]2[C@@H](CO)N(C(=O)C3CCCCC3)[C@H]2C#N)c1,-9.68%
16,CO[C@@H]1CN(C)C(=O)c2cc(NC(C)=O)ccc2OC[C@H](C)N(C(=O)Cc2ccccn2)C[C@@H]1C,163%
17,CN(CC1Cc2ccccc2O1)S(=O)(=O)NCc1ccccc1 (centres undefined),0.376%
18,Cc1nn(C)c(C)c1CCC(=O)NCc1ccccc1-n1ccnc1C,-6.3%
19,Cc1cc(S(=O)(=O)NCc2ccc3c(c2)OCO3)ccc1-n1cnnn1,-7.98%
20,Cc1ncc(CN2CCC(Oc3cccc(C(=O)NCc4ccccc4)c3)CC2)s1,-28.1%
21,COc1ccccc1CN1[C@@H]2CNC[C@H]1C2c1ccc(-c2cccc(C#N)c2)cc1 (some centres undefined),-25.9% and -32%
22,O=C(CCc1ccco1)N1CCc2onc(-c3ccc(C(F)(F)F)cc3)c2C1,9.55%
23,Cn1nc(C(=O)NCC2CCC(c3nnc(-c4ccncc4)o3)CC2)ccc1=O (centres undefined),24.6%

row,SMILES,"activity change, negative = inhibition"
1,CC1(C)[C@]2(C(=O)NCCCc3nc4ccccc4o3)CC[C@@]1(C)OC2=O,4.16%
2,C=CCn1c(SCc2ccc(C(=O)NCCO)cc2)nc2ccccc2c1=O,-34.4%
3,C[C@@H]1CCCCO[C@@H](CN(C)Cc2ccncc2)[C@H](C)CN([C@H](C)CO)C(=O)c2cc(NC(=O)Cc3ccccc3)ccc2O1,318%
4,O=C(CCCn1cnnn1)N1CCc2onc(-c3cccc(F)c3)c2C1,-6.14%
5,O=C1CCCN1CC1CN(Cc2ccccn2)Cc2nccn2C1 (centres undefined),-70.8% (active)
6,COc1ccc(NS(=O)(=O)c2ccc(NC(=S)NC(=O)c3cccs3)cc2)nn1,1.98%
7,COc1ccc2c(C3C(=O)c4ccccc4C3=O)nccc2c1,-108% (active)
8,O=C(Nc1ccccc1Br)c1nc(Nc2ccccc2)c2ccccc2n1,-74.2% (active)
9,Cc1noc(C[C@H]2C[C@@H]3CN(C(=O)c4ccco4)C[C@H]3O2)n1,-25%
10,Cn1c(SCc2csc(C3CCCCC3)n2)nc2ccccc2c1=O,-80.1% (active)
11,C[C@@H]1CN([C@H](C)CO)C(=O)c2cc(NC(=O)NC3CCCCC3)ccc2O[C@@H](C)CCCCO[C@H]1CN(C)S(C)(=O)=O,-35.8%
12,CC(C)c1cc(C(=O)NCCCc2nc3ccccc3n2C)n(C)n1,-0.0637%
13,CN(C)c1ncccc1CNC(=O)c1cnc2c(c1)nnn2C,2.4%
14,Clc1ccc(C(Cn2ccnc2)OCc2ccsc2Cl)c(Cl)c1 (centres undefined),-59.6% and 3.6%
15,O=S(=O)(CCSCc1ccc(Cl)cc1)CCSCc1ccc(Cl)cc1,-10%
16,COc1ccc(S(=O)(=O)N2CCc3nc(-c4ccccc4)sc3C2)cc1OC,62%
17,Cc1ccccc1C(=O)NCCc1csc(-c2ccc(F)cc2)n1,-18%
18,CN(C)C(=O)CN1CC2CN(Cc3ccncc3)CCC2(c2ccccc2)C1 (centres undefined),-2.67%
19,Cc1cc(-c2cc(C3CCN(C(=O)C4CC(=O)C4)C3)ccn2)ccc1F (centres undefined),14.5%
20,C[C@@H]1CN([C@H](C)CO)C(=O)c2cccc(NC(=O)c3ccc(-c4nccs4)cc3)c2O[C@@H]1CN(C)C(=O)Nc1ccc(C(F)(F)F)cc1,-77.7% (active)
21,CN(C)S(=O)(=O)c1ccc2c(c1)cc(C(=O)NCc1cccc(F)c1)n2Cc1ccncc1,104%
22,c1cnc2c(-c3cc(N4CCOCC4)ncn3)cccc2c1,12.9%
23,Cc1ccc(NC(=O)c2c(O)c3cccnc3n(-c3cccc(F)c3)c2=O)cc1F,126%

row,SMILES,"activity change, negative = inhibition"
1,CCc1cccc(NC(=O)c2c(O)c3cccnc3n(-c3cccc(F)c3)c2=O)c1,-96.6% (active)
2,Cc1ccn(CC(=O)N2CCN3CCNC(=O)C3C2)n1 (centres undefined),-2.78%
3,Cc1nn(-c2ccccc2)c(C)c1CCC(=O)Nc1nc(C(C)C)cs1,-0.863%
4,COc1cccc(-n2c(=O)c(C(=O)NC(C)c3ccccc3)c(O)c3cccnc32)c1 (centres undefined),-12.7%
5,Cc1nnsc1CNC(=O)CC1CCc2ccccc21 (centres undefined),-7.08%
6,Cc1cc(CN(C)C(=O)c2coc(COc3ccc4sc(C)nc4c3)n2)on1,12.7%
7,COc1cc(CN(C)Cc2ncccc2C)cc(OC)c1,-4.74%
8,Cc1cccnc1N1C[C@H]2CN(c3cnn(C)c3)C(=O)[C@@H]2C1,-73.4% (active)
9,O=C1c2ccccc2C(=O)C1c1ccccc1,-11.2% and 19.1%
10,COc1ccc(OC)c(NC(=O)Cn2c(=O)cc(C(=O)N3CCCCC3)c3ccccc32)c1,5.37%
11,CC(=O)Nc1ccc(NC(=O)CSc2nnnn2C2CCCCC2)cc1,2.96%
12,O[C@@H]1CNCC[C@H]1CNCc1cccc(Oc2cccc(C(F)(F)F)c2)c1,-100% (active)
13,O=C1c2cc(OCCN3CCCCC3)ccc2-c2ccc(OCCN3CCCCC3)cc21,-90% (active)
14,CCCC1CCC(c2ccc(-c3ccc(CC)cn3)cc2F)CC1 (centres undefined),-76% (active)
15,COc1cccc(-c2cn[nH]c2C2CCCN2S(=O)(=O)c2ccc(Cl)cc2)c1 (centres undefined),-31.9%
16,CC(=O)Nc1ccc(NS(=O)(=O)c2ccc3oc(=O)ccc3c2)cc1,137%
17,Cc1ccc2c(c1)C1CN(C)CCC1N2S(=O)(=O)c1ccc(Oc2ccc([N+](=O)[O-])cc2)cc1 (centres undefined),-88.8% (active)
18,O=C(CC1Nc2c3ccccc3nc(=S)n2C1=O)N1CCN(c2ccc(Cl)cc2)CC1 (centres undefined),-16.2%
19,CS(=O)(=O)N1CCCC1c1cccc(Nc2nccs2)n1 (centres undefined),-21.8%
20,OC(Cn1cnc(-c2ccccc2)c1-c1ccccc1)Cn1c2ccccc2c2ccccc21 (centres undefined),-85.9% (active)
21,CN(C)c1ncnc2c1CCN(C(=O)c1ccnnc1)CC2,-0.9%
22,O=C(N[C@H]1C[C@H]2C(=O)NCC(=O)N2C1)c1cccc(Cn2cccn2)c1,-5.16%
23,CCCN1CCn2cc(C(=O)N3CCN(c4cccc(OC)c4)CC3)nc2C1,15%

row,SMILES,"activity change, negative = inhibition"
1,CC[C@H]1CN(C(=O)CCc2cnccn2)CC[C@@]1(C)O,-44.1%
2,COc1ccccc1NC(=O)c1nnn(Cc2nc(-c3ccc(C)cc3)oc2C)c1C,-82.9% (active)
3,CN(CCCc1ccccc1)C(=O)c1cc(CN2CCC(O)CC2)on1,6.96%
4,Cc1nc(CN2CCCn3nnc(COC(C)C)c3C2)cs1,9.42%
5,O=C(Nc1cccnc1)c1cc2c(s1)-c1ccccc1CC2,-101% (active)
6,O=C(CCC1(c2ccccc2)NC(=O)NC1=O)Nc1ccc(N2CCCCC2)c(F)c1 (centres undefined),-25.7%
7,CN1CCO[C@@H]2CN(C(=O)CC3Cc4ccccc4C3)C[C@@H]2C1,112%
8,Cc1ccc(C2(O)CCN(C(=O)c3noc(C)c3CO)CC2)nc1,-2.58%
9,CC(C)(O)c1cn(C2CCN(C(=O)CCc3ccncc3)CC2)nn1,5.1%
10,CC(C(=O)NC1CC1)N1CCc2[nH]nc(-c3ccc(-c4ccccc4)cc3)c2C1 (centres undefined),13.6%
11,C[C@@H]1CN([C@@H](C)CO)C(=O)c2cc(NS(C)(=O)=O)ccc2O[C@@H]1CN(C)C,-0.62%
12,Fc1ccc(Cl)cc1-c1nc(Nc2ccncc2)c2nccnc2n1,-81% (active)
13,COCCn1cc(-c2nc(C(=O)NCCc3cccnc3)c3ccccn23)nc1C,-8.4%
14,COC(C)c1nncn1-c1cccc2ccccc12 (centres undefined),-48.2%
15,CC1CCN(c2cncnc2-n2cc(NC(=O)CC3CCCCC3)cn2)CC1,-88.5% (active)
16,COc1cccc(NC(=O)N2CCC3(CC2)CC(=O)c2ccccc2O3)c1,-5.86%
17,CCc1ccc(-n2cc3c(=O)n(C)c(=O)n(C)c3c2)cc1,-61.6%
18,O=C1CCc2cc(NC(=O)c3cc(-c4ccccc4)nc4ccccc34)ccc2N1,-32.2%
19,Cc1nn(C)cc1-c1ccnc(NCC2CCN(Cc3ccccc3)C2)n1 (centres undefined),-13.6%
20,O=S(=O)(NCCC1=CCCCC1)c1ccc(S(=O)(=O)NC2CCCCC2)cc1,-84.3% (active)
